Target: pT7_6His-AlfaTag-HOXD13 (human, UniProt P35453 263-343)
Test: PADIT-seq
Conditions: dsDNA, one strand shown

pT7_6His-AlfaTag-HOXD13, sequence (P35453 263-343): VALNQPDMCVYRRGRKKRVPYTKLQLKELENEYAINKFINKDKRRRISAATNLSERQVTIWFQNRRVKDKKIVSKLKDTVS

| Sequence | binding signal [log2FC] |
| --- | --- |
| CTCGAGGATATCAAGATCTGGCCTCGGCTGATTAAAAGGAACCTCTAGCTAGCCGACTCACTATAGGGATAATCGCCCTGAGCAAAGACC | 1.86 ± 0.0796 |
| CTCGAGGATATCAAGATCTGGCCTCGGCGAACTAAAAGGAACCTCTAGCTAGCCGACTCACTATAGGGATAATCGCCCTGAGCAAAGACC | -0.56 ± 0.0894 |
| CTCGAGGATATCAAGATCTGGCCTCGGCTACTTAAAAGGAACCTCTAGCTAGCCGACTCACTATAGGGATAATCGCCCTGAGCAAAGACC | 0.982 ± 0.0923 |
| CTCGAGGATATCAAGATCTGGCCTCGGCCCCATAAAAGGAACCTCTAGCTAGCCGACTCACTATAGGGATAATCGCCCTGAGCAAAGACC | 2.77 ± 0.0828 |
| CTCGAGGATATCAAGATCTGGCCTCGGCTCGCTAAAAGGAACCTCTAGCTAGCCGACTCACTATAGGGATAATCGCCCTGAGCAAAGACC | 0.138 ± 0.111 |
| CTCGAGGATATCAAGATCTGGCCTCGGCCGTTTAAAAGGAACCTCTAGCTAGCCGACTCACTATAGGGATAATCGCCCTGAGCAAAGACC | 1.9 ± 0.069 |
| CTCGAGGATATCAAGATCTGGCCTCGGCGCTCTAAAAGGAACCTCTAGCTAGCCGACTCACTATAGGGATAATCGCCCTGAGCAAAGACC | 0.0795 ± 0.0859 |
| CTCGAGGATATCAAGATCTGGCCTCGGCCGGTTAAAAGGAACCTCTAGCTAGCCGACTCACTATAGGGATAATCGCCCTGAGCAAAGACC | 0.716 ± 0.0773 |
| CTCGAGGATATCAAGATCTGGCCTCGGCTTTTTATGTGGAACCTCTAGCTAGCCGACTCACTATAGGGATAATCGCCCTGAGCAAAGACC | 2.89 ± 0.0872 |
| CTCGAGGATATCAAGATCTGGCCTCGGCATGCTAAAAGGAACCTCTAGCTAGCCGACTCACTATAGGGATAATCGCCCTGAGCAAAGACC | 0.0523 ± 0.0889 |
| CTCGAGGATATCAAGATCTGGCCTCGGCAATGTAAAAGGAACCTCTAGCTAGCCGACTCACTATAGGGATAATCGCCCTGAGCAAAGACC | 0.947 ± 0.0815 |
| CTCGAGGATATCAAGATCTGGCCTCGGCGTGGTAAAAGGAACCTCTAGCTAGCCGACTCACTATAGGGATAATCGCCCTGAGCAAAGACC | 1.02 ± 0.077 |
| CTCGAGGATATCAAGATCTGGCCTCGGCTTAATAAAAGGAACCTCTAGCTAGCCGACTCACTATAGGGATAATCGCCCTGAGCAAAGACC | 2.67 ± 0.0794 |
| CTCGAGGATATCAAGATCTGGCCTCGGCATTTTACACGGAACCTCTAGCTAGCCGACTCACTATAGGGATAATCGCCCTGAGCAAAGACC | 2.19 ± 0.0742 |
| CTCGAGGATATCAAGATCTGGCCTCGGCGTTTTAGCTGGAACCTCTAGCTAGCCGACTCACTATAGGGATAATCGCCCTGAGCAAAGACC | -0.719 ± 0.136 |
| CTCGAGGATATCAAGATCTGGCCTCGGCCTTTTAATTGGAACCTCTAGCTAGCCGACTCACTATAGGGATAATCGCCCTGAGCAAAGACC | 2.53 ± 0.0779 |
| CTCGAGGATATCAAGATCTGGCCTCGGCTTGTTAAAAGGAACCTCTAGCTAGCCGACTCACTATAGGGATAATCGCCCTGAGCAAAGACC | 3.01 ± 0.0792 |
| CTCGAGGATATCAAGATCTGGCCTCGGCCTTTTATGGGGAACCTCTAGCTAGCCGACTCACTATAGGGATAATCGCCCTGAGCAAAGACC | 3.37 ± 0.0902 |
| CTCGAGGATATCAAGATCTGGCCTCGGCTTTTTAATAGGAACCTCTAGCTAGCCGACTCACTATAGGGATAATCGCCCTGAGCAAAGACC | 2.75 ± 0.0795 |
| CTCGAGGATATCAAGATCTGGCCTCGGCATTTTAACCGGAACCTCTAGCTAGCCGACTCACTATAGGGATAATCGCCCTGAGCAAAGACC | 1.17 ± 0.0785 |
| CTCGAGGATATCAAGATCTGGCCTCGGCGCGGGAGCGGGAACCTCTAGCTAGCCGACTCACTATAGGGATAATCGCCCTGAGCAAAGACC | -0.635 ± 0.137 |
| CTCGAGGATATCAAGATCTGGCCTCGGCGACCTAAAAGGAACCTCTAGCTAGCCGACTCACTATAGGGATAATCGCCCTGAGCAAAGACC | -0.787 ± 0.0956 |
| CTCGAGGATATCAAGATCTGGCCTCGGCCCGGTAAAAGGAACCTCTAGCTAGCCGACTCACTATAGGGATAATCGCCCTGAGCAAAGACC | 0.409 ± 0.0951 |
| CTCGAGGATATCAAGATCTGGCCTCGGCGTTTTACAGGGAACCTCTAGCTAGCCGACTCACTATAGGGATAATCGCCCTGAGCAAAGACC | 2.89 ± 0.0835 |
| CTCGAGGATATCAAGATCTGGCCTCGGCGCGCTTGCGGGAACCTCTAGCTAGCCGACTCACTATAGGGATAATCGCCCTGAGCAAAGACC | -0.651 ± 0.137 |
| CTCGAGGATATCAAGATCTGGCCTCGGCCTTTTAATAGGAACCTCTAGCTAGCCGACTCACTATAGGGATAATCGCCCTGAGCAAAGACC | 2.68 ± 0.0826 |

Source: doi:10.1101/2024.03.05.583629
